FBW7 activator: activators of human E3 ligase FBW7. AID 1259310. 650,000 compounds, 0.13% hits. Q969H0. normalized activity (activation), % at 26.1 µM. AlphaScreen FBW7–phospho-cyclin E peptide binding, activator screen; in the data active = normalized activity above about 1.9%;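 note: purified mutant Fbw7 with reduced substrate affinity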
Target sequence (Q969H0 whole entry, looked up): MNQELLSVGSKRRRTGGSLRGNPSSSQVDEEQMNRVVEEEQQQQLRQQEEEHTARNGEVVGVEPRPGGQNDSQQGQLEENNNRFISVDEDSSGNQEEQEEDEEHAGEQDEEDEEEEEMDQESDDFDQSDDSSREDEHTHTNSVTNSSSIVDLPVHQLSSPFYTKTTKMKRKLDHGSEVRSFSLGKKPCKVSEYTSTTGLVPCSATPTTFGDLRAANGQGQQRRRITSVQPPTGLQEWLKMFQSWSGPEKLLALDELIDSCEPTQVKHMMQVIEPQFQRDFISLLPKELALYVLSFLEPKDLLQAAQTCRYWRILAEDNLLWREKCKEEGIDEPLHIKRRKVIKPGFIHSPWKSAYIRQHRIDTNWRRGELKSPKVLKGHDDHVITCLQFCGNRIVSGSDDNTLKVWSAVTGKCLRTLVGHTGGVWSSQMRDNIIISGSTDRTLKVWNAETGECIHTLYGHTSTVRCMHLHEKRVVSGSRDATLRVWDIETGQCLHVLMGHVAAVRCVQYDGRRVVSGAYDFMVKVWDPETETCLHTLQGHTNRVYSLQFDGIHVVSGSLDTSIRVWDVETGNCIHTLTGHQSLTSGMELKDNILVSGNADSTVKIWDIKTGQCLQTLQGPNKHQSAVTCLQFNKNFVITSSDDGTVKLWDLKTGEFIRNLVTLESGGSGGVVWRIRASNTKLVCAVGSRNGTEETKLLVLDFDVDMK
MITF primary: human MITF inhibition, primary screen | AlphaScreen MITF homodimerization, bead proximity signal | O75030 | inhibition, % at 2.6 µM | 650,000 compounds, 0.91% hits | AID 1259374; in the data active = inhibition above about 50%;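 note: 0% = vehicle wells with protein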
GPR151 activ: human GPR151 activation | PathHunter beta-arrestin GPR151 cells, luminescence | activation, % at 11.2 µM | 650,000 compounds, 1% hits | AID 1508602 | Q8TDV0; in the data active = activation above about 4.9%;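 note: 0% = median of compound wells and 100% = cells with positive control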
TEAD-YAP inh: TEAD-YAP interaction inhibition; inhibition, % at 9.12 µM; HEK-TIYL cells, TEAD-Gal4/YAP UAS-luciferase luminescence; AID 1259422; 640,000 compounds, 1.4% hits; in the data active = inhibition above about 32%;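 note: 0% = median of test compound wells and 100% = reference inhibitor wells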
* = called active by the depositor; . = no result given; ! = not active in a repeat. Sampled rows, rich in hits. Any-hit rate of the full collection: about 3.4%.

SMILES | FBW7 activator | MITF primary | GPR151 activ | TEAD-YAP inh
O=C1CC(=O)N(c2ccc(Br)cc2)C(=O)N1 | 0 | -1 | -1 | -4
CCN(CC)c1ccc(CNCCc2c(C)[nH]c3ccccc23)cc1 | 0 | 75* | 0 | 9
CCCCC[C@H]1O[C@H]1C/C=C\C/C=C\C/C=C\CCCC(=O)NCCO | . | 0 | -1 | .
COc1ccc2c(C)nc(N3CCC(NC(C)Cc4ccsc4)CC3)nc2c1 (configuration not stated) | 1 | 9 | -1 | -2
CCn1nc(/C=C\c2ccccc2)nc2c(=O)n(C)c(=O)nc1-2 | 0 | 4 | -6 | 40*
CN1CCN(C(=O)Cc2cccc3ccccc23)CC1 | 0 | 10 | 1 | 1
Fc1ccccc1CN1CCN(Cc2ccc(Cl)cc2)CC1 | 0 | 50 | 1 | 2
CN(C(=O)Cc1ccccc1)[C@H](CN1CCCC1)c1ccccc1 | 1.9* | 2 | 0 | .
O=Cc1cn(Cc2cccc([N+](=O)[O-])c2)c2ccccc12 | -1 | -4 | -1 | 48*
CC(=O)O[C@H]1C[C@H](O[C@H]2[C@@H](O)C[C@H](O[C@H]3[C@@H](O)C[C@H](O[C@H]4CC[C@@]5(C)C(CCC6C5C[C@@H](O)[C@]5(C)[C@@H](C7=CC(=O)OC7)CC[C@]65O)C4)O[C@@H]3C)O[C@@H]2C)O[C@H](C)[C@H]1O[C@@H]1O[C@H](CO)[C@@H](O)[C@H](O)[C@H]1O (some centres not stated) | 0 | 16 | 2 | 100*
CCOC(=O)C1C2NC(=S)N(c3c(C)cccc3C)C1(C)Oc1c(Cl)cc(Cl)cc12 (configuration not stated) | 0 | -1 | 2 | -14
CN1CCc2nc(N)c(C#N)c(-c3cccs3)c2C1 | 0 | 6 | 0 | 11
O=C1NC(=O)N(c2ccc(Br)cc2)C(=O)/C1=C/c1ccc(O)c(O)c1 | 0 | 90* | 1 | 1
COc1ccc(CN2CCN(C(=O)COc3ccccc3)CC2)cc1OC | 0 | 44 | 0 | 4
O=C1NC(=S)NC(=O)C1=Cc1ccc(OCc2cccc(C(=O)O)c2)cc1 | 0 | 5 | -8 | 63*
COc1cc(Br)c([N+](=O)[O-])cc1[N+](=O)[O-] | 0 | 37 | 0 | 43*
COc1ccc2c3c([nH]c2c1)C(C)=NCC3 | 0 | 27 | 0 | 24
CC(=O)O[C@@H]1C[C@@]2(C)[C@H](c3ccoc3)C[C@H]3O[C@]32[C@]2(C)C(=O)C(O)=C3C(C)(C)C(=O)C=C[C@]3(C)C12 (some centres not stated) | 0 | 9 | 3 | 72*
C#CCOc1ccccc1/C=C/[N+](=O)[O-] | 0 | 2 | -2 | 46*
CCC(COC(=O)NC)NC(=O)Oc1cccc(C)c1 (configuration not stated) | 0 | 3 | -1 | 5
c1ccc2c(CN3CCC(N4CCOCC4)CC3)c[nH]c2c1 | 0 | 45 | -2 | 5
CN(CC(=O)Nc1ccc(C#N)c(Cl)c1)CC(=O)Nc1ccc(F)c(F)c1F | 0 | -1 | 2 | -4
CC(=O)[O][Hg][c]1ccccc1 | 0 | -4 | 1 | 98*
Fc1ccc(CN2CCN(Cc3cccc(F)c3)CC2)cc1 | 0 | 45 | -1 | -2
Cn1cccc1/C=C1/C(=O)NC(=S)N(c2ccc(Cl)cc2)C1=O | 0 | 21 | -2 | 1
SMILES | FBW7 activator | MITF primary | GPR151 activ | TEAD-YAP inh
CCC1CN(C)CCC1(O)c1ccccc1 (configuration not stated) | 0 | 10 | 1 | 9
CC1(C)C(=O)C=C[C@@]2(C)C1=C(O)C(=O)[C@]1(C)C2CC[C@@]2(C)[C@H](c3ccoc3)C[C@H]3O[C@]321 (some centres not stated) | 0 | -11 | 2 | 65*
O=c1cccc2n1CC1CC2CN(Cc2ccc([N+](=O)[O-])cc2)C1 (configuration not stated) | 0 | 9 | 2 | 1
Fc1ccc(F)c(CN2CCN(Cc3ccccc3)CC2)c1 | 0 | -2 | 4 | -2
COc1cc(/C=C/[N+](=O)[O-])cc(Br)c1OC(C)=O | 0 | 14 | 0 | -1
CN(N=O)c1ccc(O)c(O)c1 | 0 | 77* | 1 | 2
COc1ccc2oc3c(c2c1)NC(=O)CN=C3c1ccc(F)cc1 | 0 | 20 | -2 | 1
CCOC(=O)C1C2NC(=S)N(c3cccc(C)c3)C1(C)Oc1ccc(Br)cc12 (configuration not stated) | -1 | 17 | 0 | 2
Fc1ccc(CN2CCN(c3ccc(Cl)cc3)CC2)cc1 | 0 | 9 | 2 | 0
C[CH2][Hg][S]c1ccccc1C(=O)O | 0 | -6 | 4 | 74*
O=C(CCC(=O)Nc1ccc(Cl)cc1C(=O)c1ccccc1)Nc1ccc(Br)cc1 | 0 | 17 | 4 | -7
COc1ccc2sc(N3CCN(C)CC3)nc2c1 | 0 | 7 | -5 | 37*
c1ccc2c(CNCC3CCCO3)c[nH]c2c1 (configuration not stated) | 0 | 11 | 0 | 10
CO[C@@H]1C(O)[C@H](O[C@H]2CC[C@@]3(C=O)[C@H](CC[C@@H]4[C@@H]3CC[C@]3(C)[C@@H](C5=CC(=O)OC5)CC[C@]43O)C2)OC(C)[C@@H]1O (some centres not stated) | 0 | -4 | -1 | 101*
CC1=C(O)C(=O)C=C2C1=CC=C1[C@@]2(C)CC[C@@]2(C)[C@@H]3C[C@](C)(C(=O)O)CC[C@]3(C)CC[C@]12C | 0 | -13 | -1 | 43*
CCN1CCN(Cc2ccc(Cl)cc2)CC1 | 0 | 11 | 0 | -1
COc1ccc2cc(-c3nc4ccccc4[nH]3)c(=N)oc2c1 | 0 | -15 | -9 | 65*
CCN1CCN(c2ccc(NC(=S)NC(C)=O)cc2Cl)CC1 | 0 | -11 | -1 | 43*
N#CCC(=O)N1CCN(/C(N)=N/[N+](=O)[O-])CC1 | 1 | 9 | 5 | 0
COc1ccc2c(c1)[nH]c1c(C)nccc12 | 0 | -9 | 0 | 85*!
CCN1/C(=C/C=C/c2oc3ccc(-c4ccccc4)cc3[n+]2CC)Oc2ccc(-c3ccccc3)cc21 (tested in a mixture with another compound) | 0 | -35 | 1 | 82*
Cc1c(O)c(O)cc2c1CC=C1[C@@]2(C)CC[C@@]2(C)C3C[C@](C)(C(=O)O)CC[C@]3(C)CC[C@]12C (some centres not stated) | 0 | -3 | -1 | 56*
O=C(Cc1ccccc1)N1CCN(Cc2ccccn2)CC1 | -1 | 47 | 0 | 0
CCn1cnc2c(Nc3cccc(Cl)c3)nc(N[C@@H]3CCCC[C@@H]3N)nc21 | 0 | -4 | 2 | 46*

Screening results from PubChem BioAssay.
